The panel holds about 83,000 compounds, 20% with a hit somewhere; the sample as a whole holds those more often.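 Cell lines were cultured in 96-well plates, exposed to a single compound concentration, and assessed for percent growth 48 hours later.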 Unmarked numbers belong to inactive results. Calls of active or inactive are those of the source.
These molecules were tested on SR leukemia (assay: NCI-60 one-dose screen, 48 h (100 = growth as untreated, 0 = no growth, -100 = all killed)). Settings: 10 µM unless noted.
Experimental: Growth inhibition of the SR human tumor cell line is measured as a screen for anti-cancer activity. Cells are grown in 96 well plates and exposed to the test compound for 48 hours. Compounds are tested at a single concentration, which is 10^-5 M for most compounds. The reported endpoint is percent growth (GI% or GIPRCNT), where numbers from 0 - 100% represent growth inhibition, and numbers from -100% - 0 represent cell death. For example, a value of 40 represents 60% growth inhibition. A value of 0 means no net growth occurred over the course of the experiment. A value of -40 indicates 40% of cells at the beginning of the experiment died by the end of the experiment. A value of -100 means all cells are dead at the end of the experiment.
NCI-60 Human Tumor Cell Lines Screen was performed using the standard one-dose NCI protocol, which is described in more detail at https://dtp.cancer.gov/discovery_development/nci-60/default.htm.
Compounds with GIPRCNT values below 10 were considered active. Activity score was based on GIPRCNT using the following formula: […]
Score is 0 for GIPRCNT values of 100 or above, 50 for GIPRCNT values of 0, and 100 for GIPRCNT values of -100.

Row | SMILES | growth
1 | CC1(C)C(=O)/C(=C\c2ccc(C(F)(F)F)cc2)C[C@]2(C)[C@H]3CC[C@@H]4[C@H]5[C@H](C(=O)/C=C/c6ccc(C(F)(F)F)cc6)CC[C@]5(CO)CC[C@@]4(C)[C@]3(C)CC[C@@H]12 | 82.2%
2 | OCc1ncc(-c2ccccc2)s1 | 107%
3 | Cc1cc(C2(c3cc(C)c(O)cc3C)OS(=O)(=O)c3ccccc32)c(C)cc1O | 95.3%
4 | COc1c2occc2c(OC)c2c(=O)c(-c3cc(-c4ccc(F)cc4)c(C#N)c(N)n3)c(C)oc12 | 15.5%
5 | CN1CCN(Cc2ccc(NC(=O)c3nc4ccc5[nH]ncc5c4c4c3CCC4)cc2C(F)(F)F)CC1 | -31.6% (active)
6 | O=C1C(Cl)=C(Nc2ccccn2)C(=O)c2ccccc21 | 81.4%
7 | CN(C)c1ncnc2c1ccn2C1OC(CO)C(O)C1O (stereo not given) | 89.5%
8 | O=[N+]([O-])c1cccc(-c2nc3sccn3c2-c2ccnc(NCCCNS(=O)(=O)c3ccc(C(F)(F)F)cc3)n2)c1 | 37.5%
9 | COc1ccc2c(c1)NC1=C(C(=O)OC1)C2c1cc(OC)c2c(c1)OCO2 (stereo not given) | 2.24% (active)
10 | COc1ccc(S(=O)(=O)NCCCNc2nccc(-c3c(-c4cccc([N+](=O)[O-])c4)nc4sccn34)n2)cc1 | 53.5%
11 | C=CCn1c2ccccc2c2c3c(c4c5ccccc5n(CC=C)c4c21)C(=O)N(O)C3=O | 7.52% (active)
12 | CCNc1nc(S(=O)(=O)CC)nc2ccccc12 | 84.5%
13 | COC(=O)C1CCCN1C(=O)[C@@H]1CCCN1C(=O)[C@H](Cc1c[nH]c2ccccc12)NC(=S)Nc1cc(C(F)(F)F)cc(C(F)(F)F)c1 (stereo not given in full) | 0.677% (active)
14 | S=c1[nH]nc(-c2cc3ccc2CCc2ccc(cc2)CC3)n1-c1ccccc1 | 96.6%
15 | COc1cc(/C=C/C(=O)c2c(C)nc3ccccc3c2C)ccc1OCCCCOc1cc2c(cc1OC)C(=O)N1CCC[C@H]1C=N2 | -25.1% (active)
16 | C=C(C)[C@@H]1C[C@H](O)Cc2cc(F)ccc2N1 | 83.2%
17 | O=C(NNC(=S)Nc1ccccc1)c1cc2ccc1CCc1ccc(cc1)CC2 | 78.4%
18 | CCN(CC)c1ccc2[nH]c3c(C(N)=O)cc(=O)c(=O)c=3oc2c1 | 5.09% (active)
19 | O=C(CSc1nc2ccccc2[nH]1)c1ccc(N2CCOCC2)cc1 | 129%
20 | NC1N=C(SCC(=O)N2CCN(c3cc4c(cc3F)c(=O)c(C(=O)O)cn4C3CC3)CC2)NC(=O)/C1=C/c1ccc(Cl)cc1 (stereo not given) | 110%

Row | SMILES | growth
21 | CC(C)(C)n1cc(-c2ccnc(NCCNS(=O)(=O)c3ccc(Cl)cc3)c2)c(-c2cccc(O)c2)n1 | 24.9%
22 | CC(C)(C)n1cc(-c2ccnc(NCCCNS(=O)(=O)c3ccccc3)c2)c(-c2cccc(O)c2)n1 | 20.9%
23 | Cc1ccc(-c2cc3nc(C(Cl)Cl)nc(-c4ccccc4C)n3n2)cc1 | 17.7%
24 | CCO/C=N/C1=C(C#N)C(c2ccc(Cl)cc2)c2c(c3ccccc3n(C)c2=O)O1 (stereo not given) | 22.7%
25 | O=Nc1c(-c2cccc([N+](=O)[O-])c2)nc2ncccn12 | -27.8% (active)
26 | Cc1cc(N/N=C/c2nc(-c3ccccc3)oc2C)c2cc(Br)ccc2n1 | -4.64% (active)
27 | O=C(/C=C\c1cccc([N+](=O)[O-])c1)/C=C/c1cccc([N+](=O)[O-])c1 | 44.2%
28 | COc1ccncc1S(=O)(=O)NC(=O)Nc1ccc(Cl)c(Cl)c1 | 74.8%
29 | c1ccc(-c2nc(N3CCNCC3)c3nc(-c4ccccc4)oc3n2)cc1 | 0.501% (active)
30 | C=C(C)[C@@H]1C[C@@H]2Cc3cc(Cl)ccc3N1O2 | 90.5%
31 | CCCN=C1NC(=O)/C(=C/c2nc(-c3ccc(OC)cc3)n3ccccc23)S1 | 62.5%
32 | Oc1ccccc1/C=N/NC(=S)NC1CC2C=CC1C2 (stereo not given) | 30.1%
33 | Cc1ccc(Nc2nnc(-c3ccc(Cl)cc3)o2)c(C)c1 | 53%
34 | O=[N+]([O-])c1ccc(/C=C/C2(CCl)OCCO2)cc1 | 1.55% (active)
35 | COc1cccc(/C=C2\Oc3cc(OCCCN4CCCC4)ccc3C2=O)c1 | -22.9% (active)
36 | Cc1ccc(-c2cc3nc(-c4ccccc4)nc(C(Cl)Cl)n3n2)cc1 | 71.2%
37 | CC12CCC3C4(C)COC(c5ccccc5Cl)OC4CCC3(C)C1CC(C1=CCOC1=O)O2 (stereo not given) | 28%
38 | N#Cc1c(-c2ccccc2)cc(-c2ccccc2)n(CC(=O)NO)c1=O | 2.74% (active)
39 | Clc1ccc2c(NC3CCC(NC4CCCCC4)CC3)ccnc2c1 (stereo not given) | -3.32% (active)
40 | CCN(CC)CCC(CNc1c2ccc(Cl)cc2nc2ccc(OC)cc12)c1ccccc1 (stereo not given) | -6.4% (active)

Reference: PubChem BioAssay (NCI)
